# Measurements: PubChem BioAssay (NCI)
# “And” between values parts separate entries of the source, which are not always exact repeats. Equal entries are not always repeated. This is part of a sample that, as a whole, favours compounds with a hit. Of some 83,000 tested, about 20% had one in any assay.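 Interpretation: 100, growth as untreated; towards 0, rising growth inhibition; 0, no net growth; 0 to -100, cell death. Compounds scoring below 10 were considered active.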 The source made the active and inactive calls.
# Columns and labels:
# Assay in all cases: NCI-60 one-dose screen, 48 h (100 = growth as untreated, 0 = no growth, -100 = all killed)
# Settings in all cases: 10 µM unless noted
# [1] = system: UACC-62 melanoma
# [2] = system: TK-10 renal
# [3] = system: HCT-15 colon
# [4] = system: HT29 colon
# [5] = system: SNB-19 CNS
# [6] = system: U251 CNS
# [7] = system: PC-3 prostate
# [8] = system: SK-MEL-5 melanoma
# [9] = system: LOX IMVI melanoma
# [10] = system: SK-MEL-28 melanoma
# [11] = system: EKVX NSCLC
# [12] = system: SN12C renal
# [13] = system: UO-31 renal
# [14] = system: ACHN renal
# [15] = system: CAKI-1 renal
# [16] = system: A498 renal
# [17] = system: CCRF-CEM leukemia
# [18] = system: MOLT-4 leukemia
# [19] = system: SK-MEL-2 melanoma
smiles,measurement,setting,value
CC1=C2NCN(C)N=C2C(C#N)(C#N)C1(C#N)C#N,growth,[1],-78.8% [100 µM] (active) and -94.8% [100 µM] (active)
same,growth,[2],-7.38% [100 µM] (active) and -90.4% [100 µM] (active)
OCCN1CCN(CCCN2c3ccccc3Sc3ccc(Cl)cc32)CC1,growth,[3],49.6% (inactive) and 80.8% (inactive)
same,growth,[4],1.64% (active) and 18.2% (inactive)
same,growth,[5],75.6% (inactive) and 100% (inactive)
same,growth,[6],58.2% (inactive) and 73.1% (inactive)
same,growth,[7],47.7% (inactive) and 67% (inactive)
same,growth,[8],50.4% (inactive)
same,growth,[1],-64.3% (active) and 23.5% (inactive)
same,growth,[9],29.4% (inactive) and 69.6% (inactive)
same,growth,[10],-33.9% (active) and 56.1% (inactive)
same,growth,[11],66.8% (inactive)
same,growth,[12],50.2% (inactive) and 72.8% (inactive)
same,growth,[13],36.1% (inactive) and 45.1% (inactive)
same,growth,[2],47.8% (inactive) and 75.4% (inactive)
same,growth,[14],62.3% (inactive) and 76.1% (inactive)
same,growth,[15],47.9% (inactive) and 68.8% (inactive)
same,growth,[16],58.4% (inactive) and 77.8% (inactive)
same,growth,[17],40.6% (inactive) and 55.9% (inactive)
same,growth,[18],47.9% (inactive) and 53.3% (inactive)
CCOC(=O)c1sc(N)nc1-c1ccccc1,growth,[3],97.3% (inactive)
same,growth,[4],96.8% (inactive)
same,growth,[5],109% (inactive)
same,growth,[6],98.8% (inactive)
same,growth,[7],98% (inactive)
same,growth,[8],100% (inactive)
same,growth,[1],112% (inactive)
same,growth,[9],95.5% (inactive)
same,growth,[10],109% (inactive)
same,growth,[12],104% (inactive)
same,growth,[13],85.4% (inactive)
same,growth,[2],99% (inactive)
same,growth,[14],93.7% (inactive)
same,growth,[15],103% (inactive)
same,growth,[16],94.5% (inactive)
same,growth,[17],97.7% (inactive)
same,growth,[18],96.1% (inactive)
COc1cc2c(c3c1c(=O)c1ccccc1n3C)C=C([N+](=O)[O-])C(C)(C)O2,growth,[1],-21.5% [100 µM] (active) and -100% [100 µM] (active)
same,growth,[2],31.2% [100 µM] (inactive) and -98.1% [100 µM] (active)
COc1ccc(-c2coc3c4c(ccc3c2=O)OCO4)cc1OC,growth,[1],43.3% [100 µM] (inactive) and 6.94% [100 µM] (active)
same,growth,[2],54.4% [100 µM] (inactive) and 6.05% [100 µM] (active)
CNC(=S)/C(=N\Nc1nc[nH]c1C(N)=O)C(N)=S,growth,[1],-8.08% [100 µM] (active) and 0.0251% [100 µM] (active)
same,growth,[2],5.27% [100 µM] (active) and 4.34% [100 µM] (active)
COC(=O)C(=O)C(C(=O)C(=O)Nc1ccc(Cl)c(Cl)c1)c1nc2ccc(C(=O)c3ccccc3)cc2[nH]c1=O (configuration not stated),growth,[1],43.9% [100 µM] (inactive) and 6.66% [100 µM] (active)
same,growth,[2],89.4% [100 µM] (inactive) and 14.4% [100 µM] (inactive)
Fc1ccc(Nc2nc(Cl)c3[nH]cnc3n2)cc1Cl,growth,[1],68% [100 µM] (inactive) and 34.7% [100 µM] (inactive)
same,growth,[2],48.7% [100 µM] (inactive) and -27.6% [100 µM] (active)
Cc1ccc(/C=C2/N=C(N/N=C\c3ccccc3)NC2=O)cc1,growth,[1],28.2% [100 µM] (inactive) and 56.4% [100 µM] (inactive)
same,growth,[2],-15.5% [100 µM] (active) and 0.251% [100 µM] (active)
O=C(O)c1cc(C(=O)O)cc([N+](=O)[O-])c1,growth,[3],104% (inactive)
same,growth,[4],105% (inactive)
same,growth,[5],106% (inactive)
same,growth,[6],100% (inactive)
same,growth,[8],104% (inactive)
same,growth,[1],105% (inactive)
same,growth,[9],97.4% (inactive)
same,growth,[10],118% (inactive)
same,growth,[19],102% (inactive)
same,growth,[11],106% (inactive)
same,growth,[12],107% (inactive)
same,growth,[13],91.3% (inactive)
same,growth,[2],102% (inactive)
same,growth,[14],105% (inactive)
same,growth,[15],96.2% (inactive)
same,growth,[16],103% (inactive)
same,growth,[17],94.9% (inactive)
same,growth,[18],98.4% (inactive)
CCC(C)C1(O)OC2CC3(C)OC(=CC3=O)/C(C)=C\C3OC(=O)C1(C)C32 (configuration not stated),growth,[1],-34.4% [100 µM] (active) and -100% [100 µM] (active)
same,growth,[2],41.8% [100 µM] (inactive) and -90.7% [100 µM] (active)
CC1OC23CCCCC2C(C#N)(C#N)C1(C#N)C(=N)O3 (configuration not stated),growth,[1],-14.6% [100 µM] (active)
same,growth,[2],36.7% [100 µM] (inactive)
CC(=O)Nc1cccc2c1CCCC2,growth,[3],92.8% (inactive) and 96.5% (inactive)
same,growth,[4],92.8% (inactive) and 85.6% (inactive)
same,growth,[5],103% (inactive) and 104% (inactive)
same,growth,[6],97.7% (inactive) and 95.7% (inactive)
same,growth,[7],87.8% (inactive) and 90.2% (inactive)
same,growth,[8],100% (inactive)
same,growth,[1],107% (inactive) and 102% (inactive)
same,growth,[9],97.1% (inactive) and 93.6% (inactive)
same,growth,[10],104% (inactive) and 107% (inactive)
same,growth,[11],96.6% (inactive) and 94.7% (inactive)
same,growth,[12],103% (inactive) and 100% (inactive)
same,growth,[13],88.2% (inactive) and 91% (inactive)
same,growth,[2],85.6% (inactive) and 83.7% (inactive)
same,growth,[14],102% (inactive) and 110% (inactive)
same,growth,[15],95.1% (inactive)
same,growth,[16],97.8% (inactive) and 121% (inactive)
same,growth,[17],82.6% (inactive) and 100% (inactive)
same,growth,[18],104% (inactive) and 102% (inactive)
CC(CN=Cc1ccccc1O)N=Cc1ccccc1O (configuration not stated),growth,[3],105% (inactive) and 97.2% (inactive)
same,growth,[4],115% (inactive) and 110% (inactive)
same,growth,[5],96.1% (inactive) and 101% (inactive)
same,growth,[6],96.6% (inactive) and 104% (inactive)
same,growth,[7],96% (inactive) and 95.8% (inactive)
same,growth,[8],102% (inactive) and 106% (inactive)
same,growth,[1],107% (inactive) and 105% (inactive)
same,growth,[9],101% (inactive) and 88.8% (inactive)
same,growth,[10],117% (inactive) and 102% (inactive)
same,growth,[11],102% (inactive) and 111% (inactive)
same,growth,[12],90.4% (inactive) and 98.7% (inactive)
same,growth,[13],107% (inactive) and 80.3% (inactive)
same,growth,[2],110% (inactive) and 106% (inactive)
same,growth,[14],103% (inactive) and 93.8% (inactive)
same,growth,[15],93.6% (inactive) and 99.1% (inactive)
same,growth,[16],121% (inactive) and 105% (inactive)
same,growth,[17],92.3% (inactive) and 96.2% (inactive)
same,growth,[18],120% (inactive) and 93.3% (inactive)
